# This excerpt belongs to a sample that is enriched for hits.
# LmPK inhibitor: LmPK (Leishmania mexicana) enzyme inhibition; AID 1721; Q27686; Potency, µM (top dose mostly 57.5 µM), for the others: at the highest dose activity change, negative = inhibition, usual class: inhibitors; purified LmPK, Kinase-Glo ATP luminescence, 1 h; 290,000 tested, 0.37% active; active = well fitted curve in the direction sought with a large enough effect; inconclusive = small, poorly fitted or top-dose-only effect, or another doubt; inactive = no such curve, though single readings can be large; an effect the other way counts as inactive or inconclusive; also: potency is read from the fitted curve at half-maximal effect; % is scaled to controls: 0 for no effect and ±100 for the full control effect
# Target sequence (Q27686 whole entry, looked up): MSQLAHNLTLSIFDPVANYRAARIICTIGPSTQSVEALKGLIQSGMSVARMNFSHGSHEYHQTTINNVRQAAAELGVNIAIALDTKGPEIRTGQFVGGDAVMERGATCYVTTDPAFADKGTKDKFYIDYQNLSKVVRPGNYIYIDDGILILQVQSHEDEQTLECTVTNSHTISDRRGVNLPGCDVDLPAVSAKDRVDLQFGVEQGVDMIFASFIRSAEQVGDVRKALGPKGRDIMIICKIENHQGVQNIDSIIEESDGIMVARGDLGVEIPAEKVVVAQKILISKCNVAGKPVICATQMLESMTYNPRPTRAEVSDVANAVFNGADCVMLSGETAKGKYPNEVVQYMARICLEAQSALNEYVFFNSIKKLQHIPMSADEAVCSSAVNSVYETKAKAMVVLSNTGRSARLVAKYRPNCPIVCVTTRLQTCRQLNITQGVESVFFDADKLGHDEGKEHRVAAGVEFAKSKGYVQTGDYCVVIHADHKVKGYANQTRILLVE
#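 Purified LmPK (0.1 nM) converted ADP (0.1 mM) to ATP with PEP (0.5 mM) in imidazole buffer pH 7.2 with KCl and MgCl2, 1 h at room temperature. ATP was read by Kinase-Glo luminescence; data normalized to uninhibited and no-enzyme controls.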
# NS1 function inh: blocks influenza NS1 protein function | Potency, µM (doses to about 46.1 µM), for the others: at the highest dose activity, positive = more growth | 270,000 tested, 0.4% active; also: potency is read from the fitted curve at half-maximal effect; actives are rising curves; nearly all actives have a fitted effect of over 50% in size
#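 Growth recovery, yeast-based: influenza A NS1 expressed in S. cerevisiae causes slow growth, and suppressors are detected by OD600. The parent strain without NS1 is used as positive control.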
# CHX counter: counter-screen for Shiga toxin inhibitors: cycloheximide protein synthesis inhibition; cell reporter, cycloheximide protein synthesis inhibition counterscreen; max response, %; 300,000 tested, 12% active; AID 2314; in the data active = max response mostly above about 13%, no sharp cut-off; inactive = mostly below about 14%; also: read at 38.3 µM for the half of the compounds with a filed dose; 0% is about no effect
# SARS PLP yeast: SARS-CoV PLP inhibition in yeast; S. cerevisiae expressing SARS-CoV PLpro, growth rescue; Potency, µM (series often up to 32.9 µM), inactives show at the top dose activity, positive = growth rescue, actives largely listed as activators; 330,000 tested, 0.19% active; AID 485353; also: potency is read from the fitted curve at half-maximal effect; 0% is about no effect; nearly all actives have a fitted effect of over 55% in size
# Tb PYK inh: inhibitors of Trypanosoma brucei pyruvate kinase. AID 624173. Q57TT1. TbPYK enzyme, Kinase-Glo Plus ATP luminescence, 45 min. Potency, µM (highest dose often 76.8 µM), for the others: at the highest dose activity, negative = inhibition, actives largely listed as inhibitors. 410,000 tested, 0.12% active; active = well fitted curve in the direction sought with a large enough effect; inconclusive = small, poorly fitted or top-dose-only effect, or another doubt; inactive = no such curve, though single readings can be large; an effect the other way counts as inactive or inconclusive; also: potency is read from the fitted curve at half-maximal effect; % is scaled to controls: 0 for no effect and ±100 for the full control effect; nearly all actives have a fitted effect of over 50% in size
#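 Quantitative HTS: titrated library compounds versus trypanosomal pyruvate kinase in TEA buffer (pH 7.2) containing KCl, MgCl2, BSA and Tween-20. Reactions were initiated with ADP, 130 uM final. Kinase-Glo Plus luminescence was read after 45 min at RT.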
# Shiga inhibitor: Shiga toxin inhibition. 290,000 tested, 9.2% active. Vero cells, Shiga toxin protein synthesis inhibition reporter. inhibition, % at 38.7 µM. AID 2315; in the data active = inhibition mostly above about 28%, no sharp cut-off; inactive = mostly below about 43%; also: 0% is about no effect
# Starred values were filed as active, the others as inactive; u = inconclusive; x = no result given. Unless noted, calls follow the shape of the full dose curve.
SMILES,LmPK inhibitor,NS1 function inh,CHX counter,SARS PLP yeast,Tb PYK inh,Shiga inhibitor
CC(C)c1ccc(NC(=O)c2sccc2-n2cccc2)cc1,14%,x,56*,-15%,3%,158*
CC(C)C(=O)Nc1ccc2oc(-c3cc(F)c(F)cc3Cl)nc2c1,-6%,-2%,2,16%,4%,23
Cc1cccc(C)c1NC(=O)N1CCN(c2nc3ccccc3s2)CC1,0%,-4%,1,-1%,-1%,24
COc1ccc(C(=O)Nc2ccccc2C(=O)Nc2cccnc2)cc1,-17%,-2%,14,-6%,-13%,49*
CC(=O)c1ccc(N(C(=O)c2ccco2)C(C(=O)NC2CCCC2)c2cccs2)cc1 (configuration not stated),-2%,6%,29*,1%,-6%,26
COc1ccc(CC(=O)Nc2ccc(C(C)=O)cc2)cc1,-2%,2%,28*,1%,-11%,45
CN1/C(=C\C(=O)c2cccnc2)Sc2ccccc21,-28%,-52%,42*,-2%,0%,93*
CC(C)(C)NC(=O)CCCSc1nc2ccccc2s1,-6%,-4%,47*,-1%,-1%,72*
CN1/C(=C\C=N\O)C(C)(C)c2ccccc21,-2%,x,-2,-5%,-7%,50
O=C(Nc1ccc(F)cc1F)NC1CCN(Cc2c(F)cccc2Cl)CC1,1%,-4%,-3,0%,1%,-10
CC(=O)Nc1ccc(NC(=O)COC(=O)/C=C/c2ccc3c(c2)OCO3)cc1,x,x,x,1%,-7%,x
CCOC(=O)C1CCN(C2=NC(=O)/C(=C/c3ccccc3OC)S2)CC1,-1%,-12%,8,-1%,12%,26
O=c1/c(=C\c2ccc(F)cc2)sc2n1CCCN=2,-6%,x,43*,-3%,-3%,93*
CCOc1ccc2nc(NC(=O)c3cnccn3)sc2c1,-22%,-8%,32*,9%,-2%,62*
Cc1ccc(NC(=O)c2sc3nc[nH]c(=O)c3c2C)c(C)c1,4%,-12%,27*,-6%,-6%,23
Cc1ccc(N/C=C/C(=O)c2ccccc2)cc1Br,-1%,9%,54*,-1%,-6%,x
CCNc1nc(Cl)nc(NC2CCCCC2)n1,1%,-13%,21*,1%,3%,x
O=C(N/N=C/c1ccccc1)c1ccc(NC(=O)c2ccc(F)cc2)cc1,1%,5%,49*,-4%,-8%,58*
CCC(=O)N/N=C/c1ccc(-c2ccc(Cl)cc2)o1,5%,-3%,34*,-2%,5%,67*
O=[N+]([O-])c1ccc2[nH]c(=S)sc2c1,x,x,x,x,-29%,x
Cc1cc(-c2ccc(C(C)C)c(S(=O)(=O)N3CCN(c4ccccn4)CC3)c2)on1,10%,-47%,-2,-2%,3%,0
COCc1nnc(NC(=O)c2cccc(NC(=O)C(C)C)c2)s1,-7%,3%,14*,1%,-5%,27*
O=C(COC(=O)C1C2CC3OC(=O)C1C3C2)Nc1ccccc1 (configuration not stated),1%,1%,16*,2%,0%,17
O=C(O)c1ccc(N2C(=O)c3cccc(Oc4ccc(Cl)cc4)c3C2=O)cc1,2%,-10%,-1,19%,3%,1
CC(=O)c1cccc(NS(=O)(=O)c2ccc(N/C=C\C(=O)c3ccc(C)cc3)cc2)c1,4%,-2%,13,-7%,-4%,15
SMILES,LmPK inhibitor,NS1 function inh,CHX counter,SARS PLP yeast,Tb PYK inh,Shiga inhibitor
Cc1ccc(/C=C2/CNC/C(=C\c3ccc(C)cc3)C2=O)cc1,x,x,67*,x,x,86*
COc1ccc(-c2ccc(SCC(=O)N3CCOCC3)nn2)cc1,-9%,-13%,21,2%,10%,42
Cc1ccc(-c2ccnc(-c3ccc(O)cc3)n2)cc1,-2%,x,31*,2%,0%,80*
Cc1ccc(-n2c(CNc3cccc(Cl)c3)n[nH]c2=S)cc1,-8%,x,8,-1%,u,33
CCNC(=O)c1ccccc1-c1nc(-c2ccccc2OC)no1,0%,3%,-2,0%,-2%,39
CCCc1cc(=O)c2ccc(OCC(C)=O)cc2o1,7%,-4%,2,1%,-3%,3
CCOc1ccc2c(c1)OC(c1ccc(C)cc1)(C(F)(F)F)NC2=O (configuration not stated),-5%,17%,27*,0%,0%,53*
COc1cccc(C(=O)N2CCn3c2nc2ccccc23)c1,1%,5%,24*,1%,-2%,34

# Source: PubChem (National Center for Advancing Translational Sciences (NCATS))
